In ChEMBL document CHEMBL3988442, “University of Dundee, Small-Polar-MMV Screening Library” (2021):
The whole screen tested about 48,000 compounds, of which about 13,000 (27%) showed an effect of 50% or more. The list shows a part of the results.

tested on: Wolbachia pipientis; assay: Anti-Wolbachia Cell-Based Screen; type: functional; design: scale not given: in the data most compounds retested in dose-response had high values; conditions: 5 µM

Going from `Cc1ncc(CNC(=O)N(C)C2CCN(c3ccccc3)C2=O)s1` (configuration not stated) to `Cc1[nH]ccc1C(=O)N(C)C1CC(=O)N(Cc2ccccc2)C1=O` (configuration not stated), the “Percent Effect” value rises from -4.731% to -3.858%.

Going from `Cc1cccc2c1cnn2CCCNC(=O)CCCC(=O)O` to `CCCNC(=O)Cn1cc(C#N)c(=O)c2cc(Br)ccc21`, the “Percent Effect” value rises from -9.765% to -9.356%.

Going from `CC(C(=O)N(C)C)S(=O)(=O)c1cc2c(cc1Cl)OCCO2` (configuration not stated) to `CN(C)S(=O)(=O)c1ccc(CN2CCC(C(N)=O)CC2)o1`, the “Percent Effect” value falls from 4.925% to -3.214%.

Going from `Cc1ccc(C)c(OCc2nnc(SCC3CCCN(C)C3)o2)c1` (configuration not stated) to `Cc1ccc(C)c(CSc2nnc(C(N)C(C)C)o2)c1.Cl` (configuration not stated), the “Percent Effect” value rises from -6.886% to 129.6%.

Compared with `CSCC[C@H](N)c1nnc(SCc2cc(C)ccc2C)o1.Cl`, `Cc1ccc(C)c(CSc2nnc([C@@H](N)C(C)C)o2)c1.Cl` is higher in “Percent Effect” value: 100.9% for the first, 118.1% for the second.

First: Cc1ccc(C)c(CSc2nnc(C(N)Cc3ccccc3)o2)c1.Cl (configuration not stated)
Second: Cc1ccccc1CSc1nc(N)cc(N2CCOC(C(N)=O)C2)n1 (configuration not stated)
The “Percent Effect” value of the first is higher: 112.4% for the first, 17.62% for the second.

Compared with `CS(=O)(=O)c1ccc(NC(=O)N2CCc3sccc3C2)cn1`, `COc1ccc(Oc2ncccc2NC(=O)N2CC[C@H](O)C2)cc1` is lower in “Percent Effect” value: 17.51% for the first, 8.282% for the second.

Going from `CN(C)c1ccc(NC(=O)CN2CCS(=O)(=O)CC2)cn1` to `CN(C)C(=O)NCc1ncn2c1CN(Cc1ccco1)CCC2.O=C(O)C(F)(F)F`, the “Percent Effect” value falls from 10.44% to -2.342%.

First: O=C(c1cccnc1SCc1ccccc1)N1CCOCC1
Second: O=C(c1cccnc1SCc1ccccc1)N1CC[C@@H](O)C1
The “Percent Effect” value of the first is higher: 174.3% for the first, 159.2% for the second.

Compared with `CSc1ncccc1C(=O)N1C[C@H]2CC[C@@H]1CN(C(C)=O)C2`, `COc1ncccc1C(=O)N1CC[C@H]2C[C@@H](C)O[C@@H]2C1` is higher in “Percent Effect” value: 3.365% for the first, 13.58% for the second.

First: O=C(c1cccnc1-n1cncn1)N1CCN(c2ccccc2)CC1
Second: O=C(c1cccnc1SC/C=C/c1ccccc1)N1CC[C@H](O)C1
The “Percent Effect” value of the first is lower: -6.157% for the first, 8.97% for the second.

First: O=C(c1cccnc1Oc1ccc(Cl)cc1)N1CC[C@@H](O)C1
Second: O=C(c1cccnc1SC/C=C/c1ccccc1)N1CCOCC(O)C1 (configuration not stated)
The “Percent Effect” value of the first is higher: 158.3% for the first, 8.468% for the second.

First: CN(C(=O)c1ccc(OCC(F)F)nc1)c1ccc2c(c1)CCO2
Second: OC(CN1CC(n2cccn2)C1)c1ccc2c(c1)OCCO2 (configuration not stated)
The “Percent Effect” value of the first is higher: 2.001% for the first, -60.78% for the second.

Compared with `CS(=O)(=O)NCCN1CCOC2(CCc3ccccc32)C1` (configuration not stated), `Cn1cccc1CCC(=O)N1CCC2(CC1)c1ccccc1CC2O` (configuration not stated) is lower in “Percent Effect” value: 9.722% for the first, 8.573% for the second.

Compared with `O=C(Cc1c[nH]c(=O)[nH]c1=O)N1CCC2(CCC(=O)N(C3CC3)C2)CC1`, `Cc1cccc(C2CCCN(C(=O)CN3CCCC3=O)C2)c1` (configuration not stated) is lower in “Percent Effect” value: 10.83% for the first, -1.59% for the second.

Going from `Cn1ccc(C(=O)Nc2nc(-c3ccc(Cl)cc3)n[nH]2)cc1=O` to `C[C@H](c1ccc(Cl)cc1)n1c(C2CC2)n[nH]c1=O`, the “Percent Effect” value falls from 5.787% to -27.24%.

Compared with `CSCC(=O)Nc1ncc(I)cc1C`, `CSCC[C@@H](CO)n1ccnc1-c1ccncc1` is lower in “Percent Effect” value: -3.012% for the first, -26.42% for the second.

Going from `Cc1cc(C)c(CNC(=O)NCc2ccc3c(c2)CCC3)c(=O)[nH]1` to `NC(=O)NCCC(=O)NCc1cccnc1N1CCc2ccccc2C1`, the “Percent Effect” value rises from -7.046% to 5.248%.

Going from `CN(C)S(=O)(=O)c1ccc(-c2nc(C#N)c(NC3CC3)o2)o1` to `CN(C)S(=O)(=O)c1ccc(-c2nc(C#N)c(NC3CCCCC3)o2)o1`, the “Percent Effect” value rises from 107.9% to 126.8%.

Going from `C1CCC(OCCN2CCN(CCOC3CCCCC3)CC2)CC1` to `CN1C(=O)[C@H]2CC[C@@H]1CN(C(=O)c1nnc3n1CCCCC3)C2`, the “Percent Effect” value falls from 16.33% to 10.69%.

First: Oc1cccc(-c2cc(C3CCN(Cc4cncnc4)C3)ccn2)c1 (configuration not stated)
Second: COc1cccc(CC(=O)N2CCCC(c3n[nH]c4nccnc34)C2)c1 (configuration not stated)
The “Percent Effect” value of the first is lower: -2.47% for the first, 81.22% for the second.

Going from `CCC(=O)NCC(=O)NCC1(c2c(F)cccc2F)CCCC1` to `CCC(c1ccccc1)N1CCN(C(=O)c2cc(C(N)=O)c[nH]2)CC1` (configuration not stated), the “Percent Effect” value falls from -0.7519% to -8.4%.

Compared with `N#CCC(=O)NCc1nnc2n1CCN(Cc1ccco1)C2`, `O=C1CCCN1Cc1nnc2n1CCN(Cc1ccco1)C2` is higher in “Percent Effect” value: -13.02% for the first, 88.52% for the second.

Compared with `O=C(O)C(F)(F)F.O=C1CCCN1Cc1nnc2n1CCCN(Cc1ccco1)C2`, `O=C(O)C(F)(F)F.O=C1CCCN1Cc1nnc2n1CCN(Cc1ccco1)CC2` is lower in “Percent Effect” value: 117.6% for the first, 95.89% for the second.

First: O=C(O)C(F)(F)F.O=C(O)C(F)(F)F.c1ccc(CN2CCc3nnc(CN4CCCCC4)n3CC2)nc1
Second: O=C(O)C(F)(F)F.O=C(O)C(F)(F)F.c1ccc(OCc2nnc3n2CCN(Cc2ccco2)C3)nc1
The “Percent Effect” value of the first is lower: -3.311% for the first, 6.411% for the second.

Compared with `c1cnc(OCc2nnc3n2CCN(Cc2ccco2)C3)nc1`, `Cc1cccc(CC(=O)N2CCCC(c3n[nH]c4nccnc34)C2)c1` (configuration not stated) is higher in “Percent Effect” value: -5.792% for the first, 102.4% for the second.

Compared with `CCN(Cc1ccccc1C)S(C)(=O)=O`, `CCN(Cc1ccc(Cl)s1)S(=O)(=O)CCOC` is lower in “Percent Effect” value: -4.247% for the first, -12.02% for the second.

First: CN(CC(=O)NCc1ccccn1)CC1CCCN1c1cccnn1 (configuration not stated)
Second: CN(CC(=O)NCc1ccccn1)C1CCCN(c2cccnn2)C1 (configuration not stated)
The “Percent Effect” value of the first is lower: -6.159% for the first, 106.6% for the second.

First: COCCCNC(=O)CN(C)C1CCCN(c2cccnn2)C1 (configuration not stated)
Second: COc1cccc(COCC(=O)N2CCCC(c3cc(C)[nH]n3)C2)c1 (configuration not stated)
The “Percent Effect” value of the first is higher: 138.8% for the first, 9.679% for the second.

Going from `N#Cc1cccc(NC2CC(=O)N(Cc3cccc(F)c3)C2)n1` (configuration not stated) to `NCc1n[nH]c(=O)n1-c1ccccc1Oc1ccccc1`, the “Percent Effect” value falls from 7.096% to -5.025%.

First: CCCc1n[nH]c(=O)n1Cc1ccccc1F
Second: CCCc1n[nH]c(=O)n1[C@@H](CC)c1ccccc1
The “Percent Effect” value of the first is lower: -4.193% for the first, 92.4% for the second.

Going from `CC[C@@H](c1ccccc1)n1c(CCN)n[nH]c1=O` to `CC[C@@H](c1ccccc1)n1c(CN)n[nH]c1=O`, the “Percent Effect” value rises from 91.36% to 112.8%.

Going from `CC[C@@H](c1ccccc1)n1c(C2CC2)n[nH]c1=O` to `C[C@H](c1ccc(F)cc1)n1c(C2CCN(C)CC2)n[nH]c1=O`, the “Percent Effect” value falls from 115.6% to -149.6%.

For `CCCc1cc(C(=O)NCCN2C(=O)c3ccccc3C2=O)[nH]n1`, the “Percent Effect” value was -4.22%.
